We go through 37 compounds from publication PMC5540273 (PLoS ONE, 2017).
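Further: KINOMEscan kinase panel screen.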

The subject of the first assay is NEK11. As to conditions: concentration: 1 μM, replicates: in singlicate; n = 1.
In the case of `CCNc1nccc(-c2c(-c3ccc(F)cc3)ncn2C2CCN(C)CC2)n1`, the “%Inh” value is listed as 0%.
On the same count and under the same terms, as for `CS(=O)(=O)c1cccc(CNc2nc(Nc3ccc4c(c3)CCC(=O)N4)ncc2C(F)(F)F)c1`, the figure is 0%; as for `Cc1ccc(NC(=O)c2ccnc(N3CCCCC3)c2)cc1-c1ccc(C(=O)NCC2CC2)cc1` [GW775610], 0%.
As for `CN(C)c1ncnc2nc[nH]c12` [SKF-31736], the “%Inh” value came out at 0%.
As to `Cc1ccc(Nc2ccnc(Nc3ccc(C)c(F)c3)n2)cc1O.Cl` [GW582868], the “%Inh” value was 3%.
With `Cc1ccc(O)cc1Nc1ccnc2ccc(C(C)(C)C)cc12` [GW856805], the “%Inh” value amounted to 23%.
For the compound `Cn1cc(-c2ccc3c(c2)CCN3C(=O)Cc2cc(F)cc(C(F)(F)F)c2)c2c(N)ncnc21` [GSK2635225], the “%Inh” value is given as 8%.
With `CN(c1ccc(F)c(NC(=O)c2cccc(OC(C)(C)C#N)c2Cl)c1)c1ccc2nc(NC(=O)C3CC3)sc2n1`, the “%Inh” value was found to be 0%.
Consider `CC(C)NCC(Cc1ccccc1)NC(=O)c1cc(Br)c(-c2ccnc3[nH]ccc23)s1.Cl.Cl` (centres unmarked) [GSK1383281], for which the “%Inh” value is recorded as 0%.
On to `CCOc1nccc(-c2c(-c3ccc(F)cc3)ncn2C2CCNCC2)n1` [SB-249175], for which the “%Inh” value is on record as 50%.
As to `CN(C)CCOc1ccc(-c2cc(-c3ccc(Cl)c(O)c3)c(-c3ccncc3)[nH]2)cc1.Cl.Cl` [SB-684387], the “%Inh” value was determined as 38%.
As to `O=C(O)C(F)(F)F.O=c1[nH]ccc2nc(N[C@@H]3CCNC3)nc(Nc3cc(Cl)cc(Cl)c3)c12` [GSK2188764], the “%Inh” value amounted to 0%.
As to `CNc1nccc(-c2ccc3c(N)n[nH]c3c2)n1` [GSK2206003], the “%Inh” value came out at 0%.
For `CC(C)c1nc(-c2ccc(F)c(NS(=O)(=O)c3c(F)cccc3F)c2)c(-c2ccnc(Nc3ccc(N4CCOCC4)nc3)n2)s1` [GSK1804250], the “%Inh” value is 97.6%.
The same measure, in the same setting: to `Cc1ccc(-c2ccc3occ(-c4ccc(S(C)=O)cc4)c3c2)nn1` (centres unmarked) belongs 0%.
Take `Nc1ncnc2scc(-c3ccc(NC(=O)Cc4cc(F)ccc4F)cc3)c12.O=C(O)C(F)(F)F` [SB-731254-M]: the “%Inh” value is given as 36%.
On to `COc1cc(Nc2nccc(N3CCC(NC(=O)Nc4ccc5c(c4)OCO5)C3)n2)cc(OC)c1OC` (centres unmarked) [GSK1379766], for which the “%Inh” value was 0%.
With `O=C(Nc1n[nH]c2cc(-c3cccs3)ccc12)C1CC1` [SB-731284], the “%Inh” value was 18%.
Turning to `Fc1cc(Cl)ccc1Nc1ccnc2cc(-c3ccc(CN4CCSCC4)o3)ccc12` [GW560106], the “%Inh” value was found to be 22%.
Regarding `COc1cccc(CC(=O)N2CCc3cc(-c4cn(C)c5ncnc(N)c45)ccc32)c1` [GSK2608899], the “%Inh” value amounted to 49%.
For `COc1ccc(C2=C(Nc3cccc(O)c3)C(=O)NC2=O)cc1` [SB-390766], the “%Inh” value was 19%.
For `Cc1ccc(O)cc1Nc1ccnc2cc(-c3ccc(CN4CCCCC4)o3)ccc12` [GW557777], the “%Inh” value was 0%.
Same read-out and setting: as for `Cc1ccc(C)c(NC(=O)Nc2ccc(C)c(-c3ccc(C(=O)Nc4ccncc4)cc3)c2)c1` [GSK1398473], the figure is 0%; as for `Cc1cc(-c2ccnc(Nc3cccc(C#N)c3)n2)cc(C)c1O` [GSK1440913], 1%; as for `Nc1ncc(-c2ccc3nccc(-c4ccncc4)c3c2)cc1S(=O)(=O)N1CCCCC1` [GSK1693850], 0%.

The next assay has as its system NEK1. The settings on record: concentration: 1 μM, replicates: in singlicate; n = 1.
`CN1CCN(Cc2ccc(NC(=O)Nc3ccc(N(C)c4ccnc(Nc5ccc(CS(C)(=O)=O)cc5)n4)cc3)cc2)CC1.Cl` [GW827654]: the “%Inh” value is 45%.
Take `COc1cccc(-c2nc(-c3ccccc3)[nH]c2-c2ccncc2)c1` [SB-610250]: the “%Inh” value was 100%.
Same read-out and setting: to `CN(C)CCNS(=O)(=O)c1ccc(-c2ccnc3[nH]ccc23)cc1` [GSK977620] belongs 99.8%; to `N#CC1(c2cccc(C(=O)Nc3cccc(Oc4ccc5nc(NC(=O)C6CC6)sc5n4)c3)c2)CC1`, 40%.
Consider `CCNC(=O)/C=C/c1n[nH]c2cc(Sc3ccccc3C(=O)NC)ccc12`, for which the “%Inh” value was 0%.
Take `CCn1cnc2c(NCc3ccccc3)ncnc21` [SKF-96418]: the “%Inh” value was found to be 0%.
Take `CN(c1ccc2c(c1)nc(NCc1ccccc1)n2C)c1ccnc(Nc2ccc(CS(C)(=O)=O)cc2)n1.Cl` [GW811603]: the “%Inh” value worked out at 0%.
Regarding `Cl.O=C(Nc1ccc(Oc2ccc3[nH]c(NC(=O)c4ccco4)nc3c2)cc1)Nc1cc(C(F)(F)F)ccc1F` [GW683134], the “%Inh” value is given as 0%.
Consider `Nc1ncc(-c2cn[nH]c2)c2scc(-c3ccc4c(c3)CCN4C(=O)Cc3ccccc3)c12` [GSK2593067], for which the “%Inh” value worked out at 7%.
The same measure, in the same setting: as for `Cc1ccc(NC(=O)c2ccc(Cl)c(Cl)c2)cc1-c1ccc(C(=O)Nc2ccncc2)cc1` [GSK1398460], the figure is 16%; as for `COC(=O)Nc1nc2ccc(Oc3ccc(NC(=O)Nc4cc(C(F)(F)F)ccc4F)cc3)cc2[nH]1.Cl` [GW654607], 0%; as for `COc1ccc(C)c(Nc2ccnc(Nc3ccc(-c4cnc[nH]4)cc3)n2)c1.Cl` [GW784041], 0%.
The same measure, in the same setting: to `CCNc1nccc(-c2c(-c3ccc(F)cc3)ncn2C2CCN(C)CC2)n1` belongs 1%.
Consider `CS(=O)(=O)c1cccc(CNc2nc(Nc3ccc4c(c3)CCC(=O)N4)ncc2C(F)(F)F)c1`, for which the “%Inh” value came to 0%.
Still for that read-out and setting: to `Cc1ccc(NC(=O)c2ccnc(N3CCCCC3)c2)cc1-c1ccc(C(=O)NCC2CC2)cc1` [GW775610] belongs 0%.
On the same count and under the same terms, as for `CN(C)c1ncnc2nc[nH]c12` [SKF-31736], the figure is 0%.
For the compound `Cc1ccc(Nc2ccnc(Nc3ccc(C)c(F)c3)n2)cc1O.Cl` [GW582868], the “%Inh” value came to 0%.
Consider `Cc1ccc(O)cc1Nc1ccnc2ccc(C(C)(C)C)cc12` [GW856805], for which the “%Inh” value is given as 21%.
With `Cn1cc(-c2ccc3c(c2)CCN3C(=O)Cc2cc(F)cc(C(F)(F)F)c2)c2c(N)ncnc21` [GSK2635225], the “%Inh” value stood at 9%.
The same measure, in the same setting: as for `CN(c1ccc(F)c(NC(=O)c2cccc(OC(C)(C)C#N)c2Cl)c1)c1ccc2nc(NC(=O)C3CC3)sc2n1`, the figure is 3%; as for `CC(C)NCC(Cc1ccccc1)NC(=O)c1cc(Br)c(-c2ccnc3[nH]ccc23)s1.Cl.Cl` (centres unmarked) [GSK1383281], 91.9%.
For the compound `CCOc1nccc(-c2c(-c3ccc(F)cc3)ncn2C2CCNCC2)n1` [SB-249175], the “%Inh” value amounted to 9%.
On the same count and under the same terms, as for `CN(C)CCOc1ccc(-c2cc(-c3ccc(Cl)c(O)c3)c(-c3ccncc3)[nH]2)cc1.Cl.Cl` [SB-684387], the figure is 9%; as for `O=C(O)C(F)(F)F.O=c1[nH]ccc2nc(N[C@@H]3CCNC3)nc(Nc3cc(Cl)cc(Cl)c3)c12` [GSK2188764], 28%; as for `CNc1nccc(-c2ccc3c(N)n[nH]c3c2)n1` [GSK2206003], 4%.
Turning to `CC(C)c1nc(-c2ccc(F)c(NS(=O)(=O)c3c(F)cccc3F)c2)c(-c2ccnc(Nc3ccc(N4CCOCC4)nc3)n2)s1` [GSK1804250], the “%Inh” value worked out at 16%.
In the case of `Cc1ccc(-c2ccc3occ(-c4ccc(S(C)=O)cc4)c3c2)nn1` (centres unmarked), the “%Inh” value was 0%.
`Nc1ncnc2scc(-c3ccc(NC(=O)Cc4cc(F)ccc4F)cc3)c12.O=C(O)C(F)(F)F` [SB-731254-M]: the “%Inh” value is recorded as 20%.
Turning to `COc1cc(Nc2nccc(N3CCC(NC(=O)Nc4ccc5c(c4)OCO5)C3)n2)cc(OC)c1OC` (centres unmarked) [GSK1379766], the “%Inh” value came to 46%.
Consider `O=C(Nc1n[nH]c2cc(-c3cccs3)ccc12)C1CC1` [SB-731284], for which the “%Inh” value is given as 0%.
Regarding `Fc1cc(Cl)ccc1Nc1ccnc2cc(-c3ccc(CN4CCSCC4)o3)ccc12` [GW560106], the “%Inh” value worked out at 0%.
On to `COc1cccc(CC(=O)N2CCc3cc(-c4cn(C)c5ncnc(N)c45)ccc32)c1` [GSK2608899], for which the “%Inh” value came to 21%.
`COc1ccc(C2=C(Nc3cccc(O)c3)C(=O)NC2=O)cc1` [SB-390766]: the “%Inh” value amounted to 0%.
`Cc1ccc(O)cc1Nc1ccnc2cc(-c3ccc(CN4CCCCC4)o3)ccc12` [GW557777]: the “%Inh” value was found to be 0%.
As to `Cc1ccc(C)c(NC(=O)Nc2ccc(C)c(-c3ccc(C(=O)Nc4ccncc4)cc3)c2)c1` [GSK1398473], the “%Inh” value is given as 0%.
Turning to `Cc1cc(-c2ccnc(Nc3cccc(C#N)c3)n2)cc(C)c1O` [GSK1440913], the “%Inh” value is on record as 0%.
For `Nc1ncc(-c2ccc3nccc(-c4ccncc4)c3c2)cc1S(=O)(=O)N1CCCCC1` [GSK1693850], the “%Inh” value came to 2%.
